Screening data deposited in PubChem by National Center for Advancing Translational Sciences (NCATS).
SW480 rereplic: DNA re-replication induction in SW480 cells | SW480 DNA re-replication, Hoechst DNA content imaging, 48 h | Potency, µM (doses to about 46.1 µM), for inactives: top-dose re-replication activation, most hits filed as activators | hit rate 1.8% among 340,000; also: % of control where 0% means no effect; nearly all actives have a fitted effect of over 55% in size
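Treated cells incubate 48 hr (37 C, 5% CO2), are stained 40 min with Hoechst, and nuclear fluorescence is enumerated; a rise in nuclei with high DNA signal marks re-replication.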
KB-3-1 tox: kills parental KB-3-1 adenocarcinoma cells. Potency, µM (titrated, usually from 46.1 µM), most hits filed as cytotoxic. KB-3-1 viability, CellTiter-Glo ATP luminescence, 72 h. hit rate 1.4% among 400,000; also: % is scaled to controls: 0 for no effect and ±100 for the full control effect; nearly all actives have a fitted effect of over 60% in size
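KB-3-1 cells, DMEM (no phenol red) + 10% FBS; compound by pin transfer, 72 h, 37 °C. Readout: CellTiter-Glo luminescence after 10 min. Data normalized, curve-fitted.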
ELG1 DNA repair: inhibitors of ELG1-dependent DNA repair in HEK293T cells; HEK293T ELG1-luciferase reporter, luminescence, 16 h; DNA damage induced by 5-fluorouridine; Potency, µM (highest dose often 46.1 µM), for the others: at the highest dose activity change, negative = inhibition, usual class: inhibitors; hit rate 2.3% among 330,000; AID 504467; also: % is scaled to controls: 0 for no effect and ±100 for the full control effect; nearly all actives have a fitted effect of over 55% in size
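Quantitative HTS, concentration-response format. 2,000 cells/well co-treated with 5-fluorouridine and compound, 16 hr in 5% CO2 at 37 °C; ONE-Glo luminescence read after 30 min.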
MCF10A rerep: induces DNA re-replication in MCF 10a normal breast cells; MCF 10A DNA re-replication, Hoechst nuclear intensity, 48 h; Potency, µM (titrated, usually from 46.1 µM), inactives show at the top dose activity, positive = re-replication, hits mostly activators; hit rate 2.9% among 350,000; AID 624296; also: % of control where 0% means no effect; nearly all actives have a fitted effect of over 50% in size
KB-V1 cytotox: KB-V1 MDR subline cytotoxicity; KB-V1 MDR cells viability, CellTiter-Glo, 72 h; Potency, µM (top dose mostly 46.1 µM), hits mostly cytotoxic; hit rate 3.4% among 400,000; also: % is scaled to controls: 0 for no effect and ±100 for the full control effect; nearly all actives have a fitted effect of over 60% in size
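Compound-treated KB-V1 multidrug-resistant cells, 72 h, 37 degrees C; viability by CellTiter-Glo. Fitted qHTS curves give the values.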
An asterisk follows results filed as active; i = inactive; ? = inconclusive; nt = no result shown; [ ] = dose if it differs, or a comment. Most compounds without a hit are left out; they make up all but 8.1% or so of the library. Calls follow the shape of the dose curve; as a rule, active = well fitted curve in the direction sought with a large enough effect; inconclusive = small, poorly fitted or top-dose-only effect, or another doubt; inactive = no such curve, though single readings can be large; an effect the other way counts as inactive or inconclusive. Potency is read from the fitted curve at half-maximal effect.

SMILES	SW480 rereplic	KB-3-1 tox	ELG1 DNA repair	MCF10A rerep	KB-V1 cytotox
O=C1CCSC2=C1SCc1sccc12	nt	i	nt	nt	i
COc1ccccc1[C@@H]1C(c2cccc(C)c2)=NN(c2ccc(Br)cc2)[C@H]1C(=O)N1CCOC1=O	21µM*	i	13%	?	i
CCCN[C@@H]1C(=O)N2C(C(=O)OCCC)=C(C)CS[C@H]12	18%	i	10%	17%	?
CCCCNC(=S)Nc1ccc([N+](=O)[O-])cc1	-4%	?	-15%	18µM*	?
Cc1cnccc1/C=C/c1ccc(N)cc1	nt	i	nt	nt	i
O=C(Nc1ccc(Cl)cc1)Nc1nc(-c2ccccc2)cs1	-8%	i	-5%	0.58µM*	i
CCCCCc1c(-c2cccc(OC)c2)ncn1CCc1ccccc1OC	nt	?	nt	nt	16µM*
COc1cc(OC)c(C(=O)OCC(=O)NC2CCCCCCC2)cc1OC	-4%	?	?	2%	8.2µM*
C=C1C(=O)C2=CC1CCC(=O)C1(C)CCC(OC(C)=O)C(C)(C)C1CC2O (configuration not stated)	2.1µM*	8.2µM*	nt	9.2µM*	6.5µM*
O=C/C=C/c1c(-c2ccccc2)cc2oc3ccccc3cc1-2	?	?	-2%	8.2µM*	?
O=c1cc(-c2ccccc2)[nH]n1-c1ccccc1	?	i	nt	?	i
Cc1[nH][nH]c(=O)c1C(c1ccc(-c2ccc(F)cc2)o1)c1c(C)[nH][nH]c1=O	-8%	i	-1%	?	i
Cc1cccc(/C=C(\C(=O)O)c2ccc(S(=O)(=O)N3CCCC3)s2)c1	0%	i	3%	3%	i
CCc1cc(=S)n2c([nH]c3ccccc32)c1C#N	?	?	?	?	5.8µM*
Cc1ccc(-c2nnc3ccc(SCC(=O)OCc4ccccc4)nn23)cc1	nt	?	nt	nt	i
COCCN(Cc1ccccc1)C(=O)c1cccc(S(=O)(=O)N(C)c2c(C)n(C)n(-c3ccccc3)c2=O)c1	1%	i	0%	-1%	i
COc1ccc(OC)c(NC(=O)/C=C/c2ccc(S(=O)(=O)N3CCOCC3)cc2)c1	-2%	i	-23%	7%	i
CCOc1ccc(NC(=O)CN(C)C(=O)c2cc(-c3ccc(OC)cc3)nc3ccccc23)cc1OCC	3%	i	9.2µM*	16µM*	?
O=C(C[n+]1ccccc1Cl)c1ccc2c(c1)CCCC2	nt	i	nt	nt	i
Cc1c(C)c2ccc(OCC(=O)Nc3ccc(S(N)(=O)=O)cc3)c(C)c2oc1=O	-1%	i	18%	18µM*	i
COc1cc(NC(=O)[C@@H]2O[C@H](CO)[C@@H](O)[C@H]2O)cc(OC)c1OC	nt	i	nt	nt	i
Oc1ccc(-c2nccc(-c3ccc(F)cc3)n2)cc1	27%	i	?	21%	i
COc1ccc(OC)c(NC(=O)CSc2nc3n[nH]c(C)c3c(=N)n2-c2cccc(Cl)c2C)c1	7%	?	?	27%	?
Cc1nnc(Sc2nc3ccccc3o2)c2ccccc12	?	?	?	13µM*	i
COc1ccc2[nH]c3c(C)c4ccncc4c(C)c3c2c1	-7%	18µM*	?	-45%	8.2µM*
SMILES	SW480 rereplic	KB-3-1 tox	ELG1 DNA repair	MCF10A rerep	KB-V1 cytotox
COc1ccc(C2=C(C=C(C#N)C#N)C(c3ccccc3C)c3ccccc3O2)cc1OC (configuration not stated)	?	i	?	-53%	15µM*
c1ccc(CN=C2NN=C(c3ccccc3)CS2)cc1	1%	?	?	6%	i
COCCCNc1oc(/C=C/c2ccccc2)nc1C#N	7.9µM*	i	?	16µM*	i
COc1ccc2cc(Br)ccc2c1CC(=O)NC(C)C	4%	i	2%	-32%	?
Cc1nc(SCC(=O)Nc2ccccn2)n[nH]1	-21%[1.84 µM]	i	3%	-3%	i
COC(=O)c1ccc(NC(=O)CN(C)S(=O)(=O)c2ccc(Br)s2)cc1	nt	i	nt	nt	i
COc1cccc(CN2CCC2(C)C(=O)Nc2cccc3cccnc23)c1F (configuration not stated)	nt	7.3µM*	nt	nt	7.3µM*
COC(=O)c1c(N2C(=O)[C@H]3[C@@H](C2=O)[C@]2(C(=O)Nc4c2ccc(C)c4C)N2CCC[C@@H]32)sc(C)c1C	4%	?	6.5µM*	?	?
Cc1ccc(NC(=O)CSc2nc3ccccc3c(=O)n2CCCC(=O)N2CCCC2)cc1	?	6.3µM*	-18%	6%	?
Cc1cccc(C)c1NC(=O)CN(C)S(=O)(=O)c1ccc2c(c1)n(C)c(=O)c(=O)n2C	nt	i	nt	nt	?
Cc1cc(N=Cc2c(O)ccc3ccccc23)no1	-4%	i	4%	12%	?
O=C1C(Nc2ccccc2)=C(N2CCCCC2)C(=O)c2ccccc21	0%[9.22 µM]	?	?	?	i
CC1CCCCN1C(=O)CSc1nnc(-c2cccnc2)n1C1CCCCC1 (configuration not stated)	-1%	i	-4%	0%	15µM*
Cc1nc2ccccc2c(=O)n1-c1ccc(NC(=O)C(F)(F)F)cc1	nt	i	nt	nt	i
CSc1ccccc1NC(=O)CN(C)C(=O)C1CCN(C(=O)Nc2ccccc2)CC1	2.3µM*	i	13%	15%	i
CCCn1c(N)c(C(=O)CN(C)CC(=O)Nc2cc(C)ccc2C)c(=O)[nH]c1=O	4%	?	?	0%	i
CCN[C@H]1CN(CCCOC)S(=O)(=O)c2sc(S(N)(=O)=O)cc21	9%	i	12%	-27%	i
Cc1ccc(C)c(C(=O)Cn2ncc(Cl)c(Cl)c2=O)c1	?	?	?	4.6µM*	?
CCOc1ccc(-c2nnn(CC(=O)c3cc(OC)ccc3OC)n2)cc1	6%	15µM*	?	?	5.2µM*
Cc1cccc(-n2c(SCC(=O)N3CCC(C(=O)O)CC3)nc3ccccc3c2=O)c1C	21%	i	23%	17%	i
O=C1C=C(NCc2ccccc2)c2ccccc2C1=O	18µM*	?	12µM*	?	?
O=C(c1ccccc1)c1ccc(-n2ccnc2)c([N+](=O)[O-])c1	-4%	i	-9%	2%	18µM*
CC1=NN(C(=O)c2ccc(Cn3nc(C)cc3C)o2)C(O)(C(F)(F)F)C1 (configuration not stated)	3.7µM*	i	-9%	2.3µM*	i
COc1ccc(/C=N\NC(=O)c2cccc([N+](=O)[O-])c2)cc1Cn1cc([N+](=O)[O-])cn1	nt	nt	15µM*	nt	nt
Cc1cccc(NC(=O)c2ccc([N+](=O)[O-])o2)c1C	7.3µM*	i	7%	13µM*	?
